# Bioassay records (PubChem BioAssay)
# hgDAF12 agonist – agonists of H. glycines DAF-12 nuclear receptor. HEK293 GAL4-hgDAF12 UAS-luciferase reporter, agonist luminescence; normalized to butyrate control. activation, % at 6.8 µM. AID 687014. 370,000 tested, 1.8% active;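 active = activation above a cutoff set at the mean of all screened compounds plus 3 SD, cut at about 10% in these data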;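 also: 0% = DMSO wells and 100% = sodium butyrate wells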
# hcDAF12 agonist – H. contortus DAF-12 activation, primary screen; HEK293 hcDAF-12 lit1-tk-luc reporter, luminescence; 0% DMSO, 100% Δ7-dafachronic acid; activation, % at 6.8 µM; 370,000 tested, 1.4% active; AID 652067;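 active = activation above the mean of all tested compounds plus 3 SD, cut at about 5.5% in these data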;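 also: 100% = response to 3 µM Δ7-dafachronic acid high control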
# SMARCA2 act – increases SMARCA2 function in MMTV reporter cells | MG213 cells, MMTV-luciferase reporter, dexamethasone, overnight | activation, % at 9.1 µM | 370,000 tested, 1% active; in the data active = activation above about 7.8%;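 also: 0% = vehicle wells and 100% = reference activator wells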
# ssDAF-12 act – activators of S. stercoralis DAF-12 nuclear receptor; HEK293 ssDAF-12/GRIP1 lit1-tk-luc reporter, luminescence; % of 3 µM dafachronic acid response; activation, % at 6.8 µM; 370,000 tested, 1% active; AID 652126;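 active = activation above the mean over all tested compounds plus 3 SD, cut at about 0.9% in these data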;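 also: 0% = DMSO-only wells and 100% = 3 µM delta7-dafachronic acid wells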
# DAX1 inh-1 – inhibitors of human orphan nuclear receptor DAX1 (NR0B1); P51843; inhibition, % at 6.75 µM; 340,000 tested, 0.99% active; HEK293 Gal4-DAX1 luciferase reporter, luminescence; AID 504766;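 active = inhibition above the mean over all tested compounds plus 3 SD, cut at about 4.2% in these data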;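 also: 0% = DAX1-transfected cells with DMSO and 100% = empty-vector control cells with DMSO; inhibition shows as a rise in luminescence from relieved DAX1 repression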
# Target sequence (P51843 207-470 limits assumed): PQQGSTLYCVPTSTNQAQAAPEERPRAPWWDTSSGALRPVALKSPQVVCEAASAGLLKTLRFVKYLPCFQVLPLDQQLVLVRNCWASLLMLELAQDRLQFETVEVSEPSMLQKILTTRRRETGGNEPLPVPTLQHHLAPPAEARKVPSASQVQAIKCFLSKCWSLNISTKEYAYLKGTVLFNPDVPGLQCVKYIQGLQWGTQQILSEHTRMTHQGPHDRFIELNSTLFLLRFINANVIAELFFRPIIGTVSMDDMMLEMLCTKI
# DAX1 inh-2 – DAX1 (NR0B1) inhibition, primary screen; HEK293T StAR-luciferase reporter, SF-1/DAX-1 repression relief; inhibition, % at 6.8 µM; 370,000 tested, 1.1% active;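 active = inhibition above the mean over all tested compounds plus 3 SD, cut at about 3.6% in these data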;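 also: 0% = DAX-1 cells with DMSO and 100% = cells lacking DAX-1 with DMSO; higher inhibition means more luminescence from relief of DAX-1 repression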
# hgDAF12 conf – hgDAF-12 agonism, confirmation assay; shares compounds with hgDAF12 agonist; HEK293 GAL4-hgDAF12 luciferase reporter, agonist mode; percent of butyrate response; activation, % at 6.8 µM; 3,300 tested, 80% active; AID 743050;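 active = mean activation over triplicate wells above the hit cutoff derived from the earlier primary screen, cut at about 11% in these data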;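 also: 0% = DMSO low control and 100% = 2 mM sodium butyrate high control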
# LXRb DAF12 ctr – LXR-beta agonism as DAF-12 counter-screen. HEK293 Gal4-LXR luciferase reporter, 24 h. shares compounds with hgDAF12 agonist. activation, % at 6.8 µM. AID 743051. 3,300 tested, under 10 active;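 active = mean activation of the triplicate above a set limit carried over from the primary screen, none filed active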
# * hit, by the source's call; · = no result given. In the library only some 4.8% were active in any assay of this set; here they are far more common.
SMILES,hgDAF12 agonist,hcDAF12 agonist,SMARCA2 act,ssDAF-12 act,DAX1 inh-1,DAX1 inh-2,hgDAF12 conf,LXRb DAF12 ctr
CN(C)S(=O)(=O)N1CCC(CO)(Cc2cccc(C(F)(F)F)c2)CC1,-1,-1,-2,-1,1,-1,·,·
CCOC(=O)c1ccc(NC(=O)/C=C/c2cccs2)cc1,19*,2,2,0,0,1,9,0
COc1ccccc1C(=O)NNC(=O)C(=O)NC1CCCCC1,3,3,1,1,0,0,·,·
COc1ccccc1C(=O)COC(=O)c1ccc(N(C)C)cc1,16*,5,-2,0,4.5*,3,13*,1
Nc1ccccc1SCc1cn2cccnc2n1,14*,4,0,0,2,1,4,0
O=[N+]([O-])c1cccc(-c2ccc(C(=S)N3CCOCC3)o2)c1,18*,5,7,0,3,3,16*,1
CCCN(CCC)c1nc(C#N)nc(N(CCC)CCC)n1,1,-1,3,-1,2,0,·,·
COc1ccc(-c2cc(=O)c3cc(O)ccc3o2)cc1,24*,5,7,1,5.2*,3,17*,1
COc1ccccc1/C=C/C(=O)Nc1ccc2c(c1)OCCO2,17*,5,7,0,-2,3,18*,1
CO/N=C/C(NC(=O)c1ccc(C(F)(F)F)cc1)C(=O)OC (stereo not given),-2,-2,-2,-1,-1,1,·,·
C/C(CC(=O)Nc1c(C)cc(C)cc1C)=N\NC(=O)OC(C)(C)C,13*,1,4,0,3,1,1,0
CC1=Nc2ccccc2N=C(NC(=O)c2ccccc2)C1c1ccc(Cl)cc1 (stereo not given),18*,0,-4,0,1,2,-3,0
O=C(N/N=C/c1cccc(OC(=O)c2ccco2)c1)c1ccc(F)cc1,17*,3,2,0,1,3,13*,0
S=c1[nH]c(-c2ccccc2)cn1/N=C/c1cccs1,14*,5.6*,0,1,1,0,5,0
CCOC(=O)c1sc(Nc2nc3c(F)cccc3s2)cc1C,16*,5,-1,0,0,0,13*,0
O=C(Nc1nsc(-c2ccccc2)n1)c1ccc(F)cc1,16*,3,6,-1,3,3,10,0
COc1ccc(/C=N/N(C(C)=O)c2nc(-c3ccc(C)cc3)cs2)cc1,0,-1,-1,-1,2,0,·,·
COc1cc(/C=N/NC(=O)CCC(=O)Nc2ccc(F)cc2)ccc1O,24*,0,-2,-1,1,0,0,0
CC(=O)Nc1cccc(C(=O)OCC(=O)NC(C)c2ccc(F)cc2)c1 (stereo not given),-2,-2,0,-2,-1,0,·,·
N/C(=N\OC(=O)COc1ccc(Cl)cc1Br)c1ccncc1,16*,5,5,1.3*,2,3,19*,1
CSc1ccc(/C=N/NC(=O)c2ccc(C)c(C)c2)cc1,1,-1,0,-1,1,0,·,·
Cc1nn(Cc2c(F)c(F)c(F)c(F)c2F)c(C)c1NC(=O)c1cccc(COc2ccc(Cl)cc2)c1,15*,1,0,-1,-1,1,6,0
CCSc1nnc(NC(=O)c2ccc3c(c2)OCO3)s1,6,1,2,0,2,2,·,·
CCOc1cc(/C=N/NC(=O)N/N=C/c2ccc(O)c(OCC)c2)ccc1O,14*,5,-1,1.1*,·,-1,16*,1
CC(=O)CSc1ncnc2c1cnn2-c1ccccc1,17*,3,5,0,3,3,17*,1
SMILES,hgDAF12 agonist,hcDAF12 agonist,SMARCA2 act,ssDAF-12 act,DAX1 inh-1,DAX1 inh-2,hgDAF12 conf,LXRb DAF12 ctr
CCN(NC(=O)C(O)(c1ccc(F)cc1)c1ccc(F)cc1)C(=O)c1ccccc1,1,1,0,-2,2,-1,·,·
COc1ccc(-c2cc(=O)c3c(O)cc(O)cc3o2)cc1,13*,0,7.9*,-1,1,4.1*,15*,1
COCCNC(=O)c1noc2c1CCc1cc(OC)ccc1-2,14*,2,2,1,1,2,12*,1
NC(=O)CC[C@H](NC(=O)c1ccc(F)cc1)C(=O)N1CCN(Cc2ccc3c(c2)OCO3)CC1,-2,0,-3,-1,0,0,·,·
CSc1ccc(C2NC(=O)c3ccccc3N2)cc1 (stereo not given),15*,3,4,0,4.6*,0,14*,0
CCN(CC)CCCC(C)Nc1nccc2cccc(Cl)c12 (stereo not given),1,1,-1,-1,1,1,·,·
Cc1cccc(/C(N)=N/OC(=O)c2cccnc2)c1,20*,5,8,1.1*,2,3,11*,1
Cc1nc2cc(Cl)c(Cl)cc2n1-c1ccccn1,0,-2,2,-1,1,0,·,·
CCC(=O)NCCCCCCNC(=O)CC,3,-1,1,-2,-1,1,·,·
O=C(Nc1ccccc1)OCCCc1ccccc1,16*,0,6,-1,1,1,12*,0
Cc1cc(/C(N)=N/OC(=O)Nc2ccccc2)no1,0,-1,-4,-2,·,0,·,·
CC1CC(C)CN(C(=O)COC(=O)c2nccnc2N)C1 (stereo not given),4,1,0,-2,1,0,·,·
COc1ccc2c(c1)CC/C2=N\OC(=O)c1cccc(C)c1,14*,2,5,0,2,2,17*,1
COc1ccc(CCNC(=O)c2cnc(C)cn2)cc1,1,3,1,-1,0,-1,·,·
S=C(c1ccc(-c2cccc(Cl)c2)o1)N1CCCCC1,27*,6.3*,3,1.1*,2,4.2*,21*,1
Cc1ccc2nc(-c3ccc(Br)o3)oc(=O)c2c1,4,0,1,0,0,1,·,·
COc1cccc2sc3ccc(C#CC4(N)CCCCC4)cc3c(=O)c12,2,0,4,0,2,0,·,·
COc1ccc(/C=N/Nc2ccccn2)cc1O,17*,4,5,0,3,2,12*,0
COc1ccc(N2CCN(CCCNC(=O)CC3Oc4ccc(C)cc4NC3=O)CC2)cc1 (stereo not given),-1,0,0,-1,4,-1,·,·
CCCCc1c(C)[nH]c(=S)[nH]c1=O,-1,-1,-3,-1,0,0,·,·
